Assay results taken from publication PMC5540273 (PLoS ONE, 2017).

tested on: T1, LKB1; details: concentration: 1 μM, replicates: in singlicate; n = 1
T1 construct: gene STK11
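Also: KINOMEscan kinase panel screen.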

First: Nc1n[nH]c2cnc(-c3ccccc3)cc12 [SB-642124]
Second: C[C@@H]1CC[C@@H](C(=O)Nc2ccccc2)CN1c1cc(-c2ccc3c(N)n[nH]c3c2)nc(N)n1 [GSK2286062]
The “%Inh” value of the first is lower: 0% for the first, 20% for the second.

COc1cccc(C2=C(Nc3ccc(Cl)c(C(=O)O)c3)C(=O)NC2=O)c1 [SB-390769] and COc1cccc(-c2ccc3c(NC(=O)C4CC4)n[nH]c3n2)c1 [SB-710903] are the same in “%Inh” value: 0% for the first, 0% for the second.

Compared with Cn1cc(-c2ccc3c(c2)CCN3C(=O)Cc2cccc(Cl)c2)c2c(N)ncnc21 [GSK2606590], Nc1ncc(-c2cccnc2)c2scc(-c3ccc4c(c3)CCN4C(=O)Cc3ccccc3)c12 [GSK683281] is higher in “%Inh” value: 0% for the first, 10% for the second.

First: Cc1ccc(C(=O)N2CC[C@@H](O)C2)cc1-n1c(C)cc(OCc2ccc(F)cc2F)c(Br)c1=O
Second: COc1cc(Nc2nccc(N3CCC(NC(=O)c4cc5ccccc5s4)C3)n2)cc(OC)c1OC (stereo not shown) [GSK1379760]
The “%Inh” value of the first is higher: 36% for the first, 14% for the second.

Going from O=c1[nH]cc(-c2ccc(N3CCOCC3)cc2)c2sc(-c3cn[nH]c3)cc12 [GSK2276055] to CNC(=O)c1ccccc1Nc1nc(Nc2ccc(N3CCOCC3)cc2)ncc1Cl.Cl [GSK1576028], the “%Inh” value rises from 0% to 51%.

COc1cc(Nc2ncc3c(C)nc(-c4cc5ccccc5[nH]4)n3n2)cc(OC)c1OC [GW869516] and COc1cc(Nc2nccc(-c3c(-c4cccc(NC(=O)c5c(F)cccc5F)c4)nn4ncccc34)n2)cc(OC)c1OC [GSK327238] are the same in “%Inh” value: 0% for the first, 0% for the second.

O=C(Nc1cccc(-c2nn3ccccc3c2-c2ccnc(Nc3cccc(F)c3)n2)c1)c1c(F)ccc(F)c1Cl [GSK357952] and Cc1ccc(F)c(C(=O)Nc2cccc(-c3nn4ccccc4c3-c3ccnc(Nc4cccc(F)c4)n3)c2)c1F [GSK361061] are the same in “%Inh” value: 0% for the first, 0% for the second.

Compared with CSc1cccc2c(-c3ccncn3)c(-c3ccc(F)cc3)nn12 [GW514786], O=C(Nc1cccc(-c2nn3ncccc3c2-c2ccnc(Nc3ccccc3)n2)c1)c1c(F)cccc1F [GSK198271] is higher in “%Inh” value: 0% for the first, 3% for the second.

Cc1ccc(S(=O)(=O)Nc2ccc(Nc3nccc(Nc4cccc5[nH]ncc45)n3)cc2)cc1 [GSK581271] and CN(c1ccc(NC(=O)Nc2cc(C(F)(F)F)ccc2F)cc1)c1ccnc(Nc2ccc(S(N)(=O)=O)cc2)n1 [GW809893] are the same in “%Inh” value: 0% for the first, 0% for the second.

Cl.c1ccc(-c2ccc3c(Nc4ccc5[nH]ncc5c4)ccnc3c2)nc1 [GW440137] and Cl.c1ccc(-c2ccc3c(Nc4ccc5[nH]ccc5c4)ccnc3c2)nc1 [GW440138] are the same in “%Inh” value: 0% for the first, 0% for the second.

Compared with CN(C)S(=O)(=O)c1cc(-c2ccc3nccc(-c4cccc(S(N)(=O)=O)c4)c3c2)cnc1N [GSK1669921], CC(C)(C)c1ccc2nccc(Nc3cccc(O)c3)c2c1 [GW856795] is higher in “%Inh” value: 0% for the first, 29% for the second.

Compared with COc1ccc(CNC(=O)NC2CCN(c3ccnc(Nc4ccc(F)cc4)n3)CC2)cc1 [GSK1379788], Fc1ccc(-c2ncn(C3CCNCC3)c2-c2ccnc(Oc3ccc(-c4ccccc4)cc3)n2)cc1 [SB-245391] is lower in “%Inh” value: 4% for the first, 0% for the second.

Compared with Cl.Cl.NCC(C(=O)Nc1cc(Br)c(-c2ccnc3[nH]ccc23)s1)c1ccccc1 (stereo not shown) [GSK1269851], Cl.NC(=O)c1cccc(Nc2nccc(Nc3ccc(Oc4c(Cl)cccc4Cl)c(Cl)c3)n2)c1 [GW659009] is lower in “%Inh” value: 78% for the first, 0% for the second.

CCS(=O)(=O)c1ccc(OC)c(Nc2nccc(-c3c(-c4cccc(NC(=O)c5c(F)cccc5F)c4)nn4ncccc34)n2)c1 [GSK326180] and Cc1ccc(C(=O)Nc2ccc(Nc3ccnc4cc(-c5nccs5)ccc34)cc2O)cc1.Cl [GW494702] are the same in “%Inh” value: 0% for the first, 0% for the second.

Compared with O=C(Nc1n[nH]c2cc(-c3ccoc3)ccc12)C1CC1 [SB-738481], CCc1ccc(-c2ccc3c(c2)-c2c(cnn2C)S(=O)(=O)N3C)cc1 is higher in “%Inh” value: 0% for the first, 29% for the second.

Going from CCn1c(-c2nonc2N)nc2c(C#CC(C)(C)O)nc(OC[C@H](N)c3ccccc3)cc21 [GSK943949] to Cc1occc1-c1ncc(OC[C@@H](N)Cc2c[nH]c3ccccc23)cc1-c1ccc2[nH]nc(C)c2c1.O=C(O)C(F)(F)F [GSK682037], the “%Inh” value falls from 31% to 0%.

Going from Cn1cc(-c2[nH]c3cc(NC(=O)[C@H](N)C4CCCCC4)cc4c3c2C=NNC4=O)cn1 to COc1cc2c(cc1OCCN1CCNCC1)ncc1c3ccc(C#N)cc3[nH]c21, the “%Inh” value falls from 94.3% to 15%.

First: CC(=O)Nc1nc2cnc(Nc3cc(NC(=O)c4cccc(C5(C#N)CC5)c4Cl)ccc3C)nc2s1
Second: Cc1cccc(NC(=O)Nc2ccc(Oc3ncnc4ccn(C)c34)cc2)c1
The “%Inh” value of the first is lower: 0% for the first, 42% for the second.

With COCCOCCOc1cc2ncc3c4ccc(C#N)cc4[nH]c3c2cc1OC the “%Inh” value was 15%.
